Test results from PubChem BioAssay AID720584 (National Center for Advancing Translational Sciences (NCATS), 2013).
The list shows a part of the results. Records with an inconclusive call do not appear. Activity calls are given as the source filed them. Calls come from the whole dose curve; as a rule, active = well fitted inhibition curve with a large enough effect; inconclusive = small, poorly fitted or top-dose-only effect; inactive = flat fitted curve, though single readings scatter.

Test system: Trypanosoma brucei pyruvate kinase (TbPYK)
Assay: qHTS of Trypanosoma Brucei Inhibitors: Orthogonal Assay for Cherry-picked Compounds; note: nearly all actives have a fitted effect of over 75% in size
Details: recombinant TbPYK, ADP-Glo luminescence, 60 min
From the text: Members of the Trypanosomatidae family of parasitic protozoans cause a spectrum of diseases throughout the tropical and subtropical world. Sleeping sickness, caused by two subspecies of Trypanosoma brucei, is endemic to areas of sub-Saharan Africa, while Chagas' disease, a manifestation of Trypanosoma cruzi infection, is prevalent throughout Central and South America. In addition, many species of Leishmania are responsible for a range of cutaneous and visceral diseases, causing ulcers, destructive lesions and kalaazar, a lethal infection of the viscera. These diseases cause severe public health and economic burdens on populations that are often already caught in a tragic cycle of poverty, poor nutrition and disease. Collectively, parasites of the trypanosomatid family infect 30 million people worldwide (~500 million live in endemic areas), and account for ~130K deaths annually. Existing treatments have developed little in the past 50 years, and suffer from toxicity, poor efficacy and resistance; the goal of this project is to develop lead drugs that will be suitable for entry into pre-clinical trials. […] Glycolysis in axenically cultured T. cruzi, representing the intracellular pathogenic stage, is also essential for these parasites. {Engel, 1987} This project aims to discover and optimize selective inhibitors of the glycolytic enzyme pyruvate kinase (PYK) from Trypanosoma brucei, the parasite that causes sleeping sickness. […] While the primary qHTS provides a luminescence-based detection of TbPyK by measuring ATP production, the orthogonal assay will measure the amount of ADP substrate remaining. […]
Briefly, 2 uL of substrate/TbPYK buffer (all columns but column 4) are dispensed into Greiner white solid-bottom 1536-well assay plates. […] ADP-Glo reagent II is then added (5 uL), followed by a 10 minute room temperature incubation, before being transferred to a ViewLux high-throughput CCD imager (PerkinElmer), wherein single end-point measurements of luminescence are acquired using a clear filter. […]
Potency is the fitted concentration of half-maximal effect.

Row | Structure (SMILES) | Potency
1 | O=C1NC(=O)N(c2ccccc2)C(=O)/C1=C/c1ccc([N+](=O)[O-])s1 | 14.1 µM (active)
2 | Cc1ccc2c(c1)=C/C(=C\c1c(O)[nH]c(=O)[nH]c1=O)C(=O)N=2 | 25.1 µM (active)
3 | COc1ccc(N2C(=O)/C(=C/c3ccco3)C(=O)NC2=S)cc1 | 6.31 µM (active)
